Here are results for 10 compounds from PubChem BioAssay (Tox21).

Several values for one entry are separate records, joined by “and”; a condition that tells them apart may be missing. Equal entries are not always repeated. Inconclusive results are not listed. Unmarked numbers belong to inactive results. Activity calls are given as the source filed them. Unless noted, the call rests on the fitted dose curve; in most records, active means well fitted curve in the direction sought with a large enough effect in the repeat runs; inconclusive means weak or mixed curves; inactive means no such curve, though single readings can be large; an effect the other way counts as inactive or inconclusive.

The nature of assay [1]: qHTS assay to identify aromatase inhibitors - cell viability counter screen (AID 743084).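 Further: cells stimulated with testosterone during compound exposure; nearly all actives have a fitted effect of over 55% in size.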 Further: potency means the concentration at half of the fitted maximal effect. A general note: qHTS replaces the single test concentration by a dilution series.
Assay [2] has as its target Peroxisome proliferator-activated receptor gamma (Homo sapiens) (UniProt P37231). Nature of the assay: qHTS assay to identify small molecule agonists of the peroxisome proliferator-activated receptor gamma (PPARg) signaling pathway (AID 743094; active means well fitted activation curve with a large enough effect in the signal ratio in the repeat runs, not every such curve was filed as active; the % refers to the signal ratio; further: potency means the concentration at half of the fitted maximal effect). In outline: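 Reporter activation was scored by fluorescence of cleaved LiveBLAzer B/G substrate (1 h, room temperature) in PPARg-bla HEK293H cells previously treated 17 h at 37C with DMSO-dissolved compounds.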

Assay [3] is described as follows: qHTS assay for small molecule agonists of the antioxidant response element (ARE) signaling pathway (AID 743202; active means well fitted activation curve with a large enough effect in the signal ratio in the repeat runs, not every such curve was filed as active; the % refers to the signal ratio; further: potency means the concentration at half of the fitted maximal effect). The method, boiled down: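 Steps: seed ARE-bla HepG2 cells (2,000/well); incubate 5 h at 37 C; add compounds by pin tool; incubate 16 h at 37 C; add FRET substrate; read fluorescence after 2 h at RT.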
Assay [4] is described as follows: qHTS assay for small molecule agonists of the antioxidant response element (ARE) signaling pathway - cell viability counter screen (AID 743203; calls by dose curve; further: nearly all actives have a fitted effect of over 55% in size; further: potency means the concentration at half of the fitted maximal effect). The method, boiled down:
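Viability counter screen: stably transfected ARE-bla HepG2 line, 16 hrs compound exposure at 37C/5% CO2, ATP-based CellTiter-Glo luminescence measured in the reporter wells.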

A short description of assay [5]: qHTS assay to identify small molecule agonists of the peroxisome proliferator-activated receptor delta (PPARd) signaling pathway - cell viability counter screen (AID 743211). Further: nearly all actives have a fitted effect of over 55% in size. Further: potency means the concentration at half of the fitted maximal effect. The method, boiled down:
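qHTS cell viability: PPARd-bla HEK293H; 17 h cpd, 37C; CellTiter-Glo, luminescence at 30 min RT.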

The target of assay [6] is Peroxisome proliferator-activated receptor delta (Homo sapiens) (UniProt Q03181). The assay is described as follows: qHTS assay to identify small molecule agonists of the peroxisome proliferator-activated receptor delta (PPARd) signaling pathway (AID 743212; calls by dose curve; further: potency means the concentration at half of the fitted maximal effect). In outline:
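Cells expressing a UAS-driven beta-lactamase reporter (PPARd-bla HEK293H) were given test compounds after a 5 h settle and kept at 37 C. Reporter activity was then measured as FRET fluorescence using LiveBLAzer B/G substrate.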

Assay [7] can be described thus: qHTS assay to identify small molecule antagonists of the peroxisome proliferator-activated receptor delta (PPARd) signaling pathway - cell viability counter screen (AID 743213). Further: nearly all actives have a fitted effect of over 50% in size. Further: potency means the concentration at half of the fitted maximal effect. The method, boiled down: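 HEK293H cells with the PPARd UAS-bla reporter, co-treated 17 h at 37 C with compounds and L165041 (300 nM final), were lysed with CellTiter-Glo. Luminescence indicated viable cell content.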

Assay [8] has as its target Peroxisome proliferator-activated receptor delta (Homo sapiens) (UniProt Q03181). The assay is described as follows: qHTS assay to identify small molecule antagonists of the peroxisome proliferator-activated receptor delta (PPARd) signaling pathway (AID 743215; active means well fitted inhibition curve with a large enough effect in the signal ratio in the repeat runs, not every such curve was filed as active; the % refers to the signal ratio;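 further: cells stimulated with agonist L165041 at 300 nM final during compound exposure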; further: potency means the concentration at half of the fitted maximal effect). The method, boiled down: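 Plated HEK293H PPARd-bla cells rested 5 h at 37 C and 5% CO2. Compound, then agonist L165041 at 300 nM final, was added; 17 h at 37 C followed. Substrate loading, 2 h room temperature, fluorescence measured.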

For assay [9], the target named is Bile acid receptor (Homo sapiens) (UniProt Q96RI1). The assay is described as follows: qHTS assay to identify small molecule antagonists of the farnesoid-X-receptor (FXR) signaling pathway (AID 743217; active means well fitted inhibition curve with a large enough effect in the signal ratio in the repeat runs, not every such curve was filed as active; the % refers to the signal ratio). The method, boiled down:
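Screen of the Tox21 10K library in quantitative HTS format using FXR-UAS-bla HEK 293T reporter cells. Agonist chenodeoxycholic acid, 50 uM final, added with compounds; 16 h incubation at 37 °C; beta-lactamase FRET fluorescence measured.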

Assay [10] in a line: qHTS assay to identify small molecule agonists of the farnesoid-X-receptor (FXR) signaling pathway - cell viability counter screen (AID 743218). Further: nearly all actives have a fitted effect of over 45% in size. Further: potency means the concentration at half of the fitted maximal effect. The method, boiled down:
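Viability of FXR-bla HEK 293T cells is measured by ATP-based CellTiter-Glo luminescence following 16 h compound treatment at 37 C and a prior 2 h room-temperature beta-lactamase substrate step.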

Assay [11] has as its target Bile acid receptor (Homo sapiens) (UniProt Q96RI1). Nature of the assay: qHTS assay to identify small molecule agonists of the farnesoid-X-receptor (FXR) signaling pathway (AID 743220; active means well fitted activation curve with a large enough effect in the signal ratio in the repeat runs, not every such curve was filed as active; the % refers to the signal ratio; further: potency means the concentration at half of the fitted maximal effect). In outline: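 FXR-UAS-bla HEK 293T cells carrying a UAS-driven beta-lactamase reporter were plated for 5 h at 37C/5% CO2, then exposed to DMSO-dissolved Tox21 10K compounds for 16 h at 37C. A LiveBLAzer B/G FRET substrate was loaded for 2 h at room temperature before fluorescence reading.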

The nature of assay [12]: qHTS assay to identify small molecule antagonists of the farnesoid-X-receptor (FXR) signaling pathway - cell viability counter screen (AID 743221; active means well fitted cell-killing curve with a large enough effect in the repeat runs, not every such curve was filed as active; further: nearly all actives have a fitted effect of over 50% in size; further: potency means the concentration at half of the fitted maximal effect). The method, boiled down: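 After a 5 h settling period, FXR-bla HEK 293T cells receive compound and chenodeoxycholic acid (50 uM final) and incubate 16 h at 37 C; CellTiter-Glo luminescence, read after 30 min at room temperature, reports cell viability.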

In assay [13] the target is Vitamin D3 receptor (Homo sapiens) (UniProt P11473). The assay is described as follows: qHTS assay to identify small molecule agonists of the vitamin D receptor (VDR) signaling pathway (AID 743222; calls by dose curve). In outline: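 Fluorescence from cleaved LiveBLAzer B/G FRET substrate served as readout. VDR-bla cells had been treated 16 h at 37C with test compounds in DMSO, following a 4 h settling period, and substrate was loaded for 2 h at RT.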
Sequence of Vitamin D3 receptor (Homo sapiens) (P11473 whole entry, looked up): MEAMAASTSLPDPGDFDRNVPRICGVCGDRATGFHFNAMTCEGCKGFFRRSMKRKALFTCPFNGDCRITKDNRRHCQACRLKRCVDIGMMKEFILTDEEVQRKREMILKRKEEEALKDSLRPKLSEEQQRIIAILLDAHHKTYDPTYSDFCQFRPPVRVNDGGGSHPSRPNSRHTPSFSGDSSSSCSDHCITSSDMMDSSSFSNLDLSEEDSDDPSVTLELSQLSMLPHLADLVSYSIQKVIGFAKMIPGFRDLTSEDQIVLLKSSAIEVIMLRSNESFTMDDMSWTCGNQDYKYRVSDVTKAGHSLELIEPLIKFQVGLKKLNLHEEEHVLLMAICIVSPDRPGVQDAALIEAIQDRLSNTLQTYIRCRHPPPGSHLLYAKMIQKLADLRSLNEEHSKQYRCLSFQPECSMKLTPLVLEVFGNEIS

Assay [14] in a line: qHTS assay to identify small molecule antagonists of the peroxisome proliferator-activated receptor gamma (PPARg) signaling pathway - cell viability counter screen (AID 743194). Further: nearly all actives have a fitted effect of over 55% in size. The method, boiled down:
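PPARg-UAS-bla HEK293H cells were plated, rested 5 h at 37 C, then treated with compounds plus rosiglitazone (50 nM final) for 17 h at 37 C; viability was then read by CellTiter-Glo luminescence after 30 min at room temperature.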

Assay [15] in a line: qHTS assay for small molecule activators of the heat shock response signaling pathway (AID 743210; active means well fitted activation curve with a large enough effect in the signal ratio in the repeat runs, with a control signal flat, not every such curve was filed as active; the % refers to the signal ratio;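 further: HeLa cells with beta-lactamase reporter driven by heat shock elements; series mostly up to about 63 µM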). The method, boiled down:
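Activation of heat shock element-controlled beta-lactamase expression is measured in HeLa cells by LiveBLAzer FRET fluorescence, with compound exposure lasting 5 h at 37 C and substrate loading 2.5 h at room temperature.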

Assay [16] has as its target Aryl hydrocarbon receptor (Homo sapiens) (UniProt P35869). Nature of the assay: qHTS assay to identify small molecule that activate the aryl hydrocarbon receptor (AhR) signaling pathway (AID 743085). Further: nearly all actives have a fitted effect of over 15% in size. Further: potency means the concentration at half of the fitted maximal effect.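 On activation: HG2L7.5c1 human HepG2 liver cells with stably integrated DRE-driven firefly reporter; series mostly up to about 70 µM.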 The method, boiled down:
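AhR agonist activity is inferred from enhanced light output of a DRE-controlled firefly luciferase reporter in HepG2 cells, measured with ONE-Glo following 24 h treatment at 37C.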

The nature of assay [17]: qHTS assay to identify small molecule that activate the aryl hydrocarbon receptor (AhR) signaling pathway - cell viability counter screen (AID 743086). Further: nearly all actives have a fitted effect of over 45% in size. Further: potency means the concentration at half of the fitted maximal effect. The method, boiled down:
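HepG2-AhR-luc (HG2L7.5c1) cells, 4000/well, were preincubated 5 h at 37C, exposed to compound in qHTS format for 24 hr at 37C, then given CellTiter-Fluor for 30 min; viability was read as fluorescence in the reporter wells.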

The nature of assay [18]: qHTS assay for small molecule activators of the heat shock response signaling pathway - cell viability counter screen (AID 743209). Further: nearly all actives have a fitted effect of over 50% in size. The method, boiled down: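 Viability of HSE-bla HeLa cells is measured with CellTiter-Glo in the wells already used for the reporter read. Compound exposure lasts 5 h at 37 C, and luminescence is read after 30 min at room temperature.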
The target of assay [19] is Vitamin D3 receptor (Homo sapiens) (UniProt P11473). The assay is described as follows: qHTS assay to identify small molecule antagonists of the vitamin D receptor (VDR) signaling pathway (AID 743223; active means well fitted inhibition curve with a large enough effect in the signal ratio in the repeat runs, not every such curve was filed as active; the % refers to the signal ratio). The method, boiled down: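 Reporter line VDR-bla; stimulus 1alpha,25-(OH)2 vitamin D3, 3 nM final; compound co-addition, 16 h 37C/5% CO2; LiveBLAzer B/G substrate 2 h RT; fluorescence intensity.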

For assay [20], the target named is Peroxisome proliferator-activated receptor gamma (Homo sapiens) (UniProt P37231). Nature of the assay: qHTS assay to identify small molecule antagonists of the peroxisome proliferator-activated receptor gamma (PPARg) signaling pathway (AID 743191; calls by dose curve; further: nearly all actives have a fitted effect of over 30% in size; further: potency means the concentration at half of the fitted maximal effect). The method, boiled down:
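GeneBLAzer PPARg UAS-bla HEK293H cells carrying a UAS-driven beta-lactamase reporter were plated at 3000 cells/well, preincubated 5 h at 37C, then given compound for 17 h at 37C; LiveBLAzer B/G FRET substrate was read after 1 h at room temperature.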

Sequence of Bile acid receptor (Homo sapiens) (Q96RI1 whole entry, looked up): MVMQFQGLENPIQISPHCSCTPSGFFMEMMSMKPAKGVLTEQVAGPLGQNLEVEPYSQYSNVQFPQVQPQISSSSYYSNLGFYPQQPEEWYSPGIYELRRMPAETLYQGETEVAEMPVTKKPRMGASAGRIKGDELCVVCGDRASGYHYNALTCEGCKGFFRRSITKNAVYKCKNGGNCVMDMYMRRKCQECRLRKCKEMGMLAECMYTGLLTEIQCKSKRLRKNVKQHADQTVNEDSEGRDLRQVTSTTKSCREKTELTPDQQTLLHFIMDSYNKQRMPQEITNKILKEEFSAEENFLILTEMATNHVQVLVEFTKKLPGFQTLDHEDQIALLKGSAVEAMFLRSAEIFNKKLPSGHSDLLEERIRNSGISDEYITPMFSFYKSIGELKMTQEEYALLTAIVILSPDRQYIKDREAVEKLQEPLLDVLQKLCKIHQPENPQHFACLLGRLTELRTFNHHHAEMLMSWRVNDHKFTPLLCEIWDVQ
Sequence of Aryl hydrocarbon receptor (Homo sapiens) (P35869 whole entry, looked up): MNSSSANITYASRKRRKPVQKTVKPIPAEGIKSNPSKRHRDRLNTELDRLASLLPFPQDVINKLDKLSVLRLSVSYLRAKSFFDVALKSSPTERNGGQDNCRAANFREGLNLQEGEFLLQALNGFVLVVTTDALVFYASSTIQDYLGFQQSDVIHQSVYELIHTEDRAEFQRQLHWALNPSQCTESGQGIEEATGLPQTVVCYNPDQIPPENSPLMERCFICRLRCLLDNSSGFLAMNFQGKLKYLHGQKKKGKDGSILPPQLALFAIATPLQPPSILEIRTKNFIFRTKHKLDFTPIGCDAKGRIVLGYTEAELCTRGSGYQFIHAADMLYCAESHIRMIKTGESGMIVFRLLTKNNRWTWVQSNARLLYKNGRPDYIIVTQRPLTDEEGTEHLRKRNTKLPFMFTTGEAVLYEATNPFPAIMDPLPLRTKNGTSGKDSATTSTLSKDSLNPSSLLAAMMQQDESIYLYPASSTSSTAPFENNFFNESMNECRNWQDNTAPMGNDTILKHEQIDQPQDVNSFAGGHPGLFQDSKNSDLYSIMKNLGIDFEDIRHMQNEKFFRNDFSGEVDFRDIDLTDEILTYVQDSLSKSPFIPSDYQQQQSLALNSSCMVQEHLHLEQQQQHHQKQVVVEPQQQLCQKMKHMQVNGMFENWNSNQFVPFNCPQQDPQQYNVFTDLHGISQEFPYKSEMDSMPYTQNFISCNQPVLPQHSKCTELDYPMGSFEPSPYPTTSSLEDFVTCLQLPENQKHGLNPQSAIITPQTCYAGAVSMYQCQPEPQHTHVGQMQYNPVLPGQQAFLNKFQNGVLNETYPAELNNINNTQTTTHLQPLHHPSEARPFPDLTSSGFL
Sequence of Peroxisome proliferator-activated receptor gamma (Homo sapiens) (P37231 whole entry, looked up): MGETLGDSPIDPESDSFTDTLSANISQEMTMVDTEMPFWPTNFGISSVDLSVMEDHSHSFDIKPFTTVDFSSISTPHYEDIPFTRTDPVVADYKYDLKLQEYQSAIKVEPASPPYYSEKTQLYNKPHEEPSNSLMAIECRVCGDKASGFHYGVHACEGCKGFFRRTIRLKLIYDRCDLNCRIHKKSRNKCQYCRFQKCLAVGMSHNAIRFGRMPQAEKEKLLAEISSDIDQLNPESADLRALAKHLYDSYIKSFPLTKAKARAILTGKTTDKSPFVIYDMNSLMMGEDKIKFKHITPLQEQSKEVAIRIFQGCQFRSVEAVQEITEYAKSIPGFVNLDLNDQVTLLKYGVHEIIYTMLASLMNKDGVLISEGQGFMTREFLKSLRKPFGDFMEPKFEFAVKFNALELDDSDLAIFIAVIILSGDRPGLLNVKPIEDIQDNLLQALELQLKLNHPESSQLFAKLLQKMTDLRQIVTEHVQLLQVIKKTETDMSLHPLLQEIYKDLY
Sequence of Peroxisome proliferator-activated receptor delta (Homo sapiens) (Q03181 whole entry, looked up): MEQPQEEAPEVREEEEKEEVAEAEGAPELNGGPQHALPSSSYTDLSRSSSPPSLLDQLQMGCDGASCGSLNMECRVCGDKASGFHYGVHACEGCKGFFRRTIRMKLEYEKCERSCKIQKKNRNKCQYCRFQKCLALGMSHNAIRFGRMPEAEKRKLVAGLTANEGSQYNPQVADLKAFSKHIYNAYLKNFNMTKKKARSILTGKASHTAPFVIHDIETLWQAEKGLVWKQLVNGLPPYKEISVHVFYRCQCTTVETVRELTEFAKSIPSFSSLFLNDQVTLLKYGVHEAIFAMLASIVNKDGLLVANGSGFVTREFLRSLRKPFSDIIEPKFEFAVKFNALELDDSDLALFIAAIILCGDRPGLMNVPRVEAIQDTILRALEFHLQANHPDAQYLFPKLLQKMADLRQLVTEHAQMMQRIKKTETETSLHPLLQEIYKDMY

For the compound `O=C(CS)Nc1ccccc1`, the Potency result in [1], in assay [2], in assay [3], in [4], in assay [5] and in assay [6] was “inactive” each time. For the same compound, the Potency entry in [7], in assay [8], in [9], in [10], in assay [11] and in assay [12] was “inactive” each time. Besides, the Potency entry in assay [13] was “inactive”.
Regarding `CCO[C@H](Cc1ccc(OCCc2ccc(OS(C)(=O)=O)cc2)cc1)C(=O)O`, the Potency result in assay [1], in [14], in assay [4], in assay [15], in assay [5] and in assay [7] was “inactive” each time. In addition, the Potency entry in assay [8], in [10], in assay [12] and in assay [13] was “inactive” each time. The Potency in assay [2] was 0.12 µM (active); in assay [6], 11.9 µM (active).
Regarding `Cc1cccc(C)c1OCC(=O)N[C@@H](Cc1ccccc1)[C@@H](O)C[C@H](Cc1ccccc1)NC(=O)[C@H](C(C)C)N1CCCNC1=O`, the Potency entry in [16], in assay [4], in assay [18], in [7], in assay [8] and in assay [13] was “inactive” each time. The Potency in assay [17] is 23.7 µM (active); in [3], 29.8 µM (active); in [12] it was 23.7 µM (active). Moreover, the compound was classed as inactive in [19].
In the case of `C=CC(=O)OCCOCCOCCOCCOC(=O)C=C`, the Potency was 13.8 µM (active) and 19.2 µM (active) in [1]; 24.5 µM (active) and 27.1 µM (active) in assay [3]; 54.4 µM (active) in assay [5]. Also, the Potency entry in assay [14], in [4], in [7] and in assay [12] was “inactive” each time.
As for `CN1C[C@H]2c3ccccc3Oc3ccc(Cl)cc3[C@@H]2C1`, the Potency in [16] is 13.3 µM (active). Further, the Potency entry in [2], in [20], in assay [4], in [18], in assay [6] and in assay [8] was “inactive” each time. Besides, the Potency result in assay [9], in assay [10], in assay [11], in assay [12] and in assay [13] was “inactive” in each case. For the same compound, the compound was called inactive in assay [19].
For `CC(=O)OC[C@H]1O[C@@H](n2ncc(=O)[nH]c2=O)[C@H](OC(C)=O)[C@@H]1OC(C)=O`, the Potency result in assay [1], in assay [17], in assay [14], in assay [3], in assay [4] and in [18] was “inactive” each time. For the same compound, the Potency entry in [15], in assay [5], in [6], in assay [7], in [10] and in assay [11] was “inactive” in each case. In assay [13], the Potency result was “inactive”. Further, the Potency in [20] was 0.841 µM (active).
For the compound `CCCCCCCCCCCCCCOS(=O)(=O)O`, the Potency result in assay [17], in assay [2], in assay [20], in assay [14], in assay [8] and in assay [13] was “inactive” in each case. Further, the Potency in assay [4] is 61.1 µM (active); in assay [7], 43.6 µM (active); in [10], 54.9 µM (active). Besides, the compound was classed as inactive in assay [19].
For `CCN(CC)CCNc1ccc(CNC=O)c2sc3ccc(OC)cc3c(=O)c12`, the Potency is 48.6 µM (active) in assay [1]; 5.45 µM (active) in assay [17]; 12.3 µM (active) in assay [20]; 48.6 µM (active) in [4]; 15.5 µM (active) in [8]; 4.9 µM (active) in assay [10]. In addition, in assay [11], the Potency is 6.92 µM (active). Moreover, the Potency result in [18], in assay [15], in [6] and in assay [13] was “inactive” in each case.
As to `CCOc1ccc(O)cc1`, the Potency result in assay [1], in assay [17], in assay [20], in assay [4], in [18] and in [15] was “inactive” throughout. Further, the Potency result in [6], in [7], in assay [8], in [10], in assay [12] and in [13] was “inactive” in each case. Further, the Potency in assay [3] was 61.1 µM (active). Moreover, the outcome in [19] was inactive.
`Nc1cc(C(=O)O)c(O)c(S(=O)(=O)O)c1`: the Potency result in assay [16], in assay [17], in assay [2], in [14], in assay [3] and in assay [4] was “inactive” each time. Further, the Potency entry in assay [18], in assay [15], in [7], in assay [10], in assay [12] and in assay [13] was “inactive” each time. In assay [19], the outcome was inactive.
